Screens as filed in PubChem.
PPARg SRC-3 ag = promotes SRC-3 coactivator recruitment by human PPARgamma; biochemical PPARgamma/SRC-3 coactivator recruitment assay; activation, % at 8 µM; 200,000 tested, 0.26% active; in the data active = activation above about 23%;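 note: 0% = DMSO and 100% = reference agonist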
Target sequence (P37231 whole entry, looked up): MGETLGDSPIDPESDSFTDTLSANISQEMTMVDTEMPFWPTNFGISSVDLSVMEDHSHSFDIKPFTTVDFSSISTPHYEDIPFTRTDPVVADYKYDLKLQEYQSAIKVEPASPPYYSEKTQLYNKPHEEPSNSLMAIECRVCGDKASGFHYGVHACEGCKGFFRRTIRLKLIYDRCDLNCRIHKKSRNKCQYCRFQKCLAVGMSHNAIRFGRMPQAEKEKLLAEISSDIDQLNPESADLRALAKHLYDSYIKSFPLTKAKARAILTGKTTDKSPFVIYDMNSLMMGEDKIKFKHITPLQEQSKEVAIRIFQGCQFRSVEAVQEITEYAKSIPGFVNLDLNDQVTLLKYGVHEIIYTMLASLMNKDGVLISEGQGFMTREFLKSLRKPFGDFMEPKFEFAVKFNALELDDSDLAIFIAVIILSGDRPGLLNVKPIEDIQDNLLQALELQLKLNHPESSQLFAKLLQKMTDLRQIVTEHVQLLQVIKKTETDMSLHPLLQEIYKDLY
SRC1 TRFRET art = flags TR-FRET format artefacts in PPARgamma SRC-1 recruitment agonist screen; TR-FRET detection artefact counter-screen, emission ratio; hits give high values; TR-FRET ratio at 8 µM; 99,000 tested, 0.34% active; AID 1051; in the data active = TR-FRET ratio above about 2300
SRC3 TRFRET art = TR-FRET artefact, counter-screen to PPARgamma/SRC-3 agonist assay | PPARgamma/SRC-3 format; hits give high values | TR-FRET ratio at 8 µM | 99,000 tested, 0.39% active | AID 1048
PPARg SRC2 recr = PPARgamma-driven SRC-2 recruitment agonism | AID 1032 | 200,000 tested, 0.34% active | PPARgamma LBD-SRC-2 recruitment, biochemical | P37231 | activation, % at 8 µM; in the data active = activation above about 22%;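 note: 0% = vehicle and 100% = reference agonist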
PPARg SRC-1 ag = PPARgamma-driven SRC-1 recruitment agonism | 200,000 tested, 0.41% active | PPARgamma-SRC-1 coactivator recruitment biochemical assay | activation, % at 8 µM | P37231; in the data active = activation above about 19%;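 note: 0% = DMSO and 100% = reference agonist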
TR-FRET SRC-2 ct = counter-screen for PPARgamma SRC-2 recruitment agonists: TR-FRET artefact; hits give high values; TR-FRET ratio at 8 µM; 200,000 tested, 0.4% active; AID 1049
PPARg SRC2 conf = human PPARgamma SRC-2 recruitment agonism, confirmation | shares compounds with PPARg SRC-3 ag | biochemical SRC-2 recruitment by PPARgamma | activation, % at 8 µM | 790 tested, 52% active | AID 1297; in the data active = activation above about 22%;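 note: 0% = vehicle alone and 100% = reference agonist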
PPARg SRC1 conf = human PPARgamma SRC-1 recruitment agonism, confirmation; shares compounds with PPARg SRC-3 ag; PPARgamma–SRC-1 coactivator recruitment biochemical assay; activation, % at 8 µM; 790 tested, 43% active; in the data active = activation above about 20%;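 note: 0% = vehicle wells and 100% = reference agonist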
PPARg SRC3 ag = confirmation of agonists of SRC-3 recruitment by human PPARgamma; shares compounds with PPARg SRC-3 ag; biochemical PPARgamma-SRC-3 coactivator recruitment, agonist mode; activation, % at 8 µM; 790 tested, 29% active; AID 1301; in the data active = activation above about 24%;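 note: 0% = vehicle wells and 100% = reference agonist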
The depositor's hits bear a star; nt = no result given. Rows were chosen to be rich in hits. Some 0.84% of all compounds tested hit in one or more screens of this group. Cut-off read from the data, not from the text of the source, unless noted: active = TR-FRET ratio above about 2000; inactive = the rest.

SMILES	PPARg SRC-3 ag	SRC1 TRFRET art	SRC3 TRFRET art	PPARg SRC2 recr	PPARg SRC-1 ag	TR-FRET SRC-2 ct	others
O=C(N/N=C/c1c(O)n(CCc2ccccc2)c(=O)[nH]c1=O)c1ccncc1	10	1769	1522	8	-1	2004*
Cc1cccc(NP(=O)(Oc2ccccc2F)Oc2ccccc2F)c1C	2	2320*	1742	-4	7	1715
CCn1c(=O)cc(SCC(=O)N2CCC3(CC2)OCCO3)c2ccccc21	102*	nt	nt	61*	65*	2944*	PPARg SRC2 conf=37*;PPARg SRC1 conf=25*;PPARg SRC3 ag=26*
CCCCCCn1c(O)c(C=Nc2c(C)n(C)n(-c3ccccc3)c2=O)c(=O)[nH]c1=O	-6	nt	nt	25*	5	1830
CCOP(=O)(OCC)C1(O)C(=O)Nc2ccc(Br)cc21 (stereo unspecified)	1	1790	1546	13	5	1666
CCOc1ccc2c(c1)c(C(C)=O)c(C)n2Cc1ccco1	1	1769	1585	0	6	1500
c1ccc2c(c1)[nH]c1cnccc12	6	1918	1611	5	8	1759
COc1ccc(C(=O)C(C)(C)NO)cc1	27*	nt	nt	3	2	1650
COC(=O)c1c(N)n(Cc2ccc(OC)cc2)c2nc3ccccc3nc12	2	2577*	1451	2	20	1618
CC1(C)COC(Nc2cccc(Cl)c2)=N1	-6	nt	nt	0	7	1463
CC(C)(C)NC(=O)C1CC2CCCCC2CN1 (stereo unspecified)	-3	2054	1590	-7	-1	1783
N=c1c[n+](CC23CC4CC(CC(C4)C2)C3)[n-]o1	10	nt	nt	13	1	1707
O=C(CSc1ccccc1)N1CCC2(CC1)OCCO2	12	nt	nt	1	0	1402
O=C(O)c1cccc2nc3ccccc3nc12	1	1925	1766	19	9	1525	PPARg SRC2 conf=10;PPARg SRC1 conf=2;PPARg SRC3 ag=5
CN(C)c1ccc(/C=C/C=C2/C(=O)NC(=O)N(c3ccccc3)C2=O)cc1	50*	2995*	2895*	29*	49*	2441*	PPARg SRC2 conf=70*;PPARg SRC1 conf=47*;PPARg SRC3 ag=47*
Cn1c(=O)cc(SCC(=O)N2CCC3(CC2)OCCO3)c2ccccc21	60*	nt	nt	39*	44*	2418*	PPARg SRC2 conf=33*;PPARg SRC1 conf=20*;PPARg SRC3 ag=23
